IL-1B inflam inh = inflammasome signaling inhibition, IL-1 beta readout. THP-1 LPS/ATP IL-1B secretion, AlphaLISA, 16 h; active compounds read low. activity change, % at 57.5 µM. 360,000 compounds, 4.7% hits. AID 743279; in the data active means activity change below about -50%; inconclusive means mostly about -30% to -49%
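THP-1 cells pretreated 1 hr with compounds (up to 57.5 uM final), then stimulated with LPS (250 ng/mL final) plus ATP (1.25 mM final); secreted IL-1B measured by AlphaLISA after 16 hr, decreased signal indicating inhibition.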
HepG2 tox = HepG2 cytotoxicity, counter-screen for TGF-b inhibitors | HepG2 CAGA-GFP viability, ATP luminescence, 18 h | Potency, µM (titrated, usually from 46.1 µM), hits mostly cytotoxic | 410,000 compounds, 0.76% hits | AID 588856
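HepG2 CAGA-GFP cells (1000/well, DMEM with 1% FBS) received compound, then TGF-beta at 500 pg/mL final, and were incubated 18 hours at 37 degrees C. Viability was read by CellTiter-Glo luminescence. Media-only wells were set as complete cell-killing and DMSO as no toxicity.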
TDP1 cell CPT = DT40-hTDP1 cell growth loss with CPT; chicken DT40 Tdp1-/-;hTDP1 cells + 20 nM CPT, ATP luminescence, 48 h; Potency, µM (highest dose often 46.2 µM), usual class: inhibitors; 420,000 compounds, 12% hits; further: nearly all actives have a fitted effect of over 55% in size
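Cell growth measured by CellTiter-Glo luminescence after a minimum 48 h, 37 C compound exposure with 20 nM CPT in Tdp1-knockout DT40 cells stably expressing hTDP1, seeded 400/well; qHTS titration format.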
TGFb SMAD3 inh = TGF-b pathway inhibition; Potency, µM (doses to about 46.1 µM), actives largely listed as inhibitors; 410,000 compounds, 1.2% hits; HepG2 CAGA-GFP TGF-b/SMAD3 reporter, GFP fluorescence, 18 h; TGF-beta stimulated, 500 pg/mL final; further: nearly all actives have a fitted effect of over 65% in size
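Read-out: total well GFP (ex488/em500-530) summed from mean per-cell fluorescence. Cells: HEPG2 CAGA-GFP, 1% FBS DMEM, 18 h at 37 degrees C with 500 pg/mL final TGF-beta. Unstimulated wells served as the full-inhibition control; stimulated DMSO wells = 0%.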
TDP1 cell noCPT = qHTS for Inhibitors of human tyrosyl-DNA phosphodiesterase 1 (TDP1): qHTS in cells in absence of CPT; DT40 Tdp1-/- hTDP1 cells, no CPT, ATP luminescence, 48 h; Potency, µM (doses to about 46.2 µM), hits mostly inhibitors; 420,000 compounds, 15% hits; AID 686978, 2013; further: nearly all actives have a fitted effect of over 55% in size
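Seeded 400 DT40-hTDP1 cells/well (vehicle DMSO, no 20 nM CPT); pinned compounds; ≥48 hr at 37 °C; CellTiter-Glo luminescence as viability measure.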
TDP1 block = inhibitors of human tyrosyl-DNA phosphodiesterase TDP1; AID 485290; recombinant TDP1, AlphaScreen DNA substrate cleavage; Potency, µM (doses to about 130 µM), hits mostly inhibitors; 350,000 compounds, 0.28% hits; Q9NUW8; further: nearly all actives have a fitted effect of over 40% in size
Target sequence (Q9NUW8 whole entry, looked up): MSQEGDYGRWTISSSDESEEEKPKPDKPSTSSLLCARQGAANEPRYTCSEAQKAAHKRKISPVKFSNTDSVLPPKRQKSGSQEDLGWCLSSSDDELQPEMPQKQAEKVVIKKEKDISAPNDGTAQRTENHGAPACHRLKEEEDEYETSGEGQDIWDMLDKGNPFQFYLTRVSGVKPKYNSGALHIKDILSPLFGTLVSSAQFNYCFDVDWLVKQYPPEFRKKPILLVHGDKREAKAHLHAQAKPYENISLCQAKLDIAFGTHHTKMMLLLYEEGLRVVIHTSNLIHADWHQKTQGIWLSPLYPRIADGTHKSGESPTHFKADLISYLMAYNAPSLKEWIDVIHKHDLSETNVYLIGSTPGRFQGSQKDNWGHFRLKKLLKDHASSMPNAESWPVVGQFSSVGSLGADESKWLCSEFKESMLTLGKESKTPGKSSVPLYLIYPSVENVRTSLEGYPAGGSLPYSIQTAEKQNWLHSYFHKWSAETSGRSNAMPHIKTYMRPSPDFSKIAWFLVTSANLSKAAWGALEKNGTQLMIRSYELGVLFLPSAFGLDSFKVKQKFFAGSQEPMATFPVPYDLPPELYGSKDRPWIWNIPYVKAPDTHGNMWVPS
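Enzyme-compound mixtures sat 15 min at room temperature, followed by a 5 min reaction with 15 nM final substrate and 10 min with AlphaScreen beads. Recombinant human Tdp1 was used at 1 nM final.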
A number is an active result; . = inactive; ? = inconclusive; / = no result shown; ! = not confirmed by another sample. Compounds with a hit are over-represented: about 19% of the library has one in this group of screens. Unless noted, the call rests on the fitted dose curve; in most records, active means well fitted curve in the direction sought with a large enough effect; inconclusive means small, poorly fitted or top-dose-only effect, or another doubt; inactive means no such curve, though single readings can be large; an effect the other way counts as inactive or inconclusive.

SMILES | IL-1B inflam inh | HepG2 tox | TDP1 cell CPT | TGFb SMAD3 inh | TDP1 cell noCPT | TDP1 block
Cc1nc2ccccc2c2oc(C(=O)NCC3COc4ccccc4O3)cc12 (stereo not given) | . | . | 20.6µM | ? | 11.6µM | .
O=C(NCc1ccccc1)c1cc(-c2ccco2)on1 | . | . | . | . | ? | .
Cc1cccn2c(=O)c(/C=C(\C#N)C(=O)NC3CCS(=O)(=O)C3)c(Oc3ccccc3Cl)nc12 (stereo not given) | . | . | ? | ? | 20.6µM | .
Cc1cccc(OCc2nnc(SCCC(=O)O)n2-c2ccccc2)c1 | . | . | . | . | . | /
Cc1ccc(C)c(N(CC(=O)NC2CCCC2)C(=O)c2cc3cc4cc(C)ccc4nc3s2)c1 | . | . | 8.2µM | . | 11µM | .
Cc1ccc(C)c(Nc2c(F)c(F)c(F)c(F)c2C(=O)O)c1 | . | . | . | . | . | .
CN(C)S(=O)(=O)c1cccc(NC(=O)COc2cccc3ccccc23)c1 | . | . | . | . | . | .
CCOC(=O)Nc1ccc2c(c1)Nc1ccccc1S2 | -66 | . | 23µM | . | 21µM | .
CN(C(=O)COC(=O)c1ccc(Cl)s1)C1(C#N)CCCCC1 | . | . | . | . | . | .
O=C(c1cccs1)N1C[C@H](n2cc(-c3ccc(F)cc3)nn2)[C@@H](O)C[C@@H]1c1ccc(Cl)cc1 | ? | . | ? | ? | ? | /
COc1cc(/C=C2\C(=O)N(c3ccc(NC(C)=O)cc3)N=C2c2ccccc2)ccc1O | . | . | . | . | . | .
Cc1ccccc1NC(=O)CN1C(=O)S/C(=C\c2cccn2-c2cccc(C(=O)O)c2)C1=O | . | . | . | . | . | 50µM
Cc1c(C(=O)NCc2cccc([N+](=O)[O-])c2)sc(=O)n1Cc1ccc(F)cc1 | ? | . | 16µM | . | ? | /
Cn1c(=O)c2cc(NC(=S)NCc3ccccc3F)ccc2n1Cc1cccc(C(F)(F)F)c1 | . | . | 21µM | . | ? | /
COc1ccc2[nH]cc(C(=O)CNc3nc(C)cs3)c2c1 | . | . | ? | . | ? | .
CC1(C(=O)NS(=O)(=O)C2CC2)CCCN(C(=O)C2(c3ccc(Cl)cc3)CCCC2)C1 (stereo not given) | . | . | ? | . | 12µM | /
CCCCC(=O)NC(c1cccs1)c1cc(Cl)c2cccnc2c1O (stereo not given) | . | . | 3.66µM | . | 2.59µM | .
O=C(COC(=O)c1cc([N+](=O)[O-])ccc1NCCO)Nc1cccc(S(=O)(=O)N2CCCC2)c1 | . | . | 29µM | . | 13µM | /
Cc1ccc2nc(-c3ccsc3)c(Nc3ccccc3C)n2c1 | / | . | 6.5µM | . | 7.3µM | .
CC(C)c1ccc2occ(CC(=O)N(Cc3ccc(F)cc3)C3CCS(=O)(=O)C3)c2c1 (stereo not given) | / | . | 18.4µM | ? | ? | .
CC(C)(C)c1ccc(C(O)c2ncc(-c3ccc4ccccc4c3)[nH]2)cc1 (stereo not given) | . | . | ? | ? | 18µM | /
COc1ccc(OC)c(CNC(=O)c2ccc3c(c2)c(C)c(C)n3C)c1 | / | . | ? | . | ? | .
CCOc1ccc2[nH]cc(S(=O)(=O)c3ccc(F)cc3)c(=O)c2c1 | . | . | 9.2µM | . | 9.2µM | .
CCNC(=O)C1(C)CCCN(Cc2csc(-c3ccc(Cl)cc3)n2)C1 (stereo not given) | . | . | . | . | . | /
Cc1cccc(N2CC(C(=O)OCC(=O)c3c(N)n(CC(C)C)c(=O)n(C)c3=O)CC2=O)c1C (stereo not given) | . | . | ? | ? | ? | .
SMILES | IL-1B inflam inh | HepG2 tox | TDP1 cell CPT | TGFb SMAD3 inh | TDP1 cell noCPT | TDP1 block
CC1(Cc2ccc(F)cc2)C(=O)Nc2ccc(S(=O)(=O)NC3CCCCC3)cc21 (stereo not given) | . | . | ? | ? | ? | /
Cc1c(Cl)cccc1NC(=O)CNC(=O)c1cn(-c2ccccc2)nc1-c1cccnc1 | . | . | ? | . | ? | .
COc1ccc(NC(=O)c2cc(-c3cc(F)ccc3OC)n[nH]2)cc1OC | . | . | 21µM | . | 23µM | /
COc1ccc(-c2nc(SCC(=O)NC3CCCC3)c(-c3ccc(OC)cc3)[nH]2)cc1 | . | . | ? | ? | 16.4µM | .
COc1ccc(C2CC(=O)c3cnc4c(-c5ccccc5)c(C)nn4c3C2)c(OC)c1 (stereo not given) | / | . | . | . | . | .
CCOc1ccccc1C(=O)OCC(=O)Nc1cccc(S(=O)(=O)N2CCCC2)c1 | . | . | 21µM | . | 21µM | .
COC(=O)CN(Cc1ccco1)S(=O)(=O)c1ccccc1 | . | . | . | ? | . | .
CCOC(=O)c1c(C)[nH]c(C)c1S(=O)(=O)N1CCC(C(=O)Nc2ccccn2)CC1 | / | . | . | . | . | .
CCOC(=O)c1c(NC(=O)CS(=O)(=O)c2cn(CC)c3ccccc23)sc2c1CCCCC2 | . | . | 21µM | ? | ? | .
O=C(NN1CCOCC1)c1cc(-c2ccc(Cl)c(Cl)c2)nc2ccccc12 | . | . | ? | . | 1.3µM | .
Cc1cccc(N(C)c2nc3ccc(C)cc3n3nnnc23)c1 | / | . | ? | . | ? | .
Cn1nc(CC(=O)Nc2ccc3c(c2)CCC3)c2ccccc2c1=O | . | . | 3.3µM | . | 1.6µM | .
C=CCN(CC=C)S(=O)(=O)c1ccc(NC(=S)NC(=O)/C=C/c2ccc(C)cc2)cc1 | . | . | ? | . | ? | .
Cc1nc2ccccc2c2oc(C(=O)N3CCCC(C)C3)cc12 (stereo not given) | . | . | ? | . | ? | .
CC(NC(=O)C12CC3CC(CC(C3)C1)C2)C(=O)N/N=C/C1=C(N2CCOCC2)C(=C\c2cccc([N+](=O)[O-])c2)/CC1 (stereo not given) | . | . | ? | . | 12µM | .
CCCCCOc1ccc(Cn2c(=O)oc3ccc(C)cc32)cc1OC | / | . | 26µM | . | 21µM | .
COc1ccccc1NC(=O)N1CCC(CN2CCc3ccccc3C2)CC1 | / | . | . | . | . | .
Cc1ccc(-n2ncc3c(N4CCCCC4)ncnc32)cc1Cl | / | . | . | . | ? | .
